Compounds with a hit are over-represented: about 7.9% of the library has one in this group of screens.
HT1080-NT tox: kills 2HG-producing HT-1080-NT fibrosarcoma cells. 360,000 compounds, 1.6% hits. Potency, µM (doses to about 46.1 µM), hits mostly cytotoxic. AID 686970. HT-1080-NT fibrosarcoma viability, CellTiter-Glo ATP luminescence, 48 h;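 also: NT is the 2HG producing partner of a matched IDH1 knockdown line; nearly all actives have a fitted effect of over 55% in size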
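Toxicity toward the 2HG-producing NT line was scored as %Activity, normalised to DMSO and no-cell wells, from CellTiter-Glo luminescence after 48 hours' treatment.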
MCF10A rerep: inducers of DNA re-replication in MCF 10A breast cells; AID 624296; 350,000 compounds, 2.9% hits; Potency, µM (top dose mostly 46.1 µM), most hits filed as activators; MCF 10A DNA re-replication, Hoechst nuclear intensity, 48 h; also: nearly all actives have a fitted effect of over 50% in size
HT1080 IDH1KD tx: HT-1080 IDH1 knockdown cell toxicity (counter line); HT-1080 IDH1 knockdown viability, ATP luminescence, 48 h; Potency, µM (doses to about 46.1 µM), hits mostly cytotoxic; 360,000 compounds, 2% hits; AID 686971
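Cytotoxicity counter-line: IDH1KD HT-1080, 48 h, CellTiter-Glo. Curves classed by r2, magnitude and activity.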
SW480 rereplic: DNA re-replication induction in SW480 cells; SW480 DNA re-replication, Hoechst DNA content imaging, 48 h; Potency, µM (top dose mostly 46.1 µM), most hits filed as activators; 340,000 compounds, 1.8% hits; AID 624297; also: nearly all actives have a fitted effect of over 55% in size
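Per well, 250 cells were exposed to pinned compound for 48 hr. Nuclear DNA was visualised with Hoechst (40 min, 37 C) and total object intensity recorded by fluorescence scanning.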
KB-3-1 cytotox: kills parental KB-3-1 adenocarcinoma cells; Potency, µM (highest dose often 46.1 µM), hits mostly cytotoxic; 400,000 compounds, 1.4% hits; KB-3-1 viability, CellTiter-Glo ATP luminescence, 72 h; also: nearly all actives have a fitted effect of over 60% in size
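Screening of KB-3-1 cells (DMEM, 10% FBS, phenol-red free) ran from lowest to highest compound concentration; after 72 h at 37 °C viability was read luminescently and curves fitted.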
KB-V1 cytotox: kills drug-selected multidrug resistant KB-V1 cells; KB-V1 MDR cells viability, CellTiter-Glo, 72 h; Potency, µM (top dose mostly 46.1 µM), most hits filed as cytotoxic; 400,000 compounds, 3.4% hits; AID 1347076; also: nearly all actives have a fitted effect of over 60% in size
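KB-V1 MDR subline cells in DMEM (phenol-red free, 10% FBS) exposed to compounds in qHTS concentration series for 72 h at 37 degrees C. Viability read by CellTiter-Glo luminescence; concentration-effect curves fitted after normalization and correction.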
Of the large screens only hits and unclear results are named; the others gave an inactive call. Calls follow the shape of the dose curve; as a rule, active = well fitted curve in the direction sought with a large enough effect; inconclusive = small, poorly fitted or top-dose-only effect, or another doubt; inactive = no such curve, though single readings can be large; an effect the other way counts as inactive or inconclusive.

CC(C)C(=O)NC(c1ccco1)c1c(O)ccc2ccccc12 (centres undefined)	MCF10A rerep 21µM
Cc1sc(NC(=O)c2cc(-c3ccccc3)nc3ccccc23)c(C(N)=O)c1C	KB-3-1 cytotox inconclusive, KB-V1 cytotox inconclusive
c1ccc(CNc2nc3ccccc3[nH]2)cc1	HT1080-NT tox inconclusive, MCF10A rerep inconclusive, SW480 rereplic inconclusive
Cc1cc(C)cc(OCC(=O)N2N=C(c3cccnc3)CC2(O)C(F)(F)F)c1 (centres undefined)	KB-V1 cytotox inconclusive
Cc1ccccc1NC(=S)NC(=O)COc1ccccc1C	none
Cc1c(O)ccc2c3c(c(=O)oc12)CCCC3	MCF10A rerep inconclusive, KB-3-1 cytotox inconclusive, KB-V1 cytotox 16.4µM
CCOc1ncccc1C(=O)N1CCN(c2cc(Cl)ccc2C)CC1	HT1080-NT tox 1µM, MCF10A rerep 15µM, HT1080 IDH1KD tx 1.3µM, SW480 rereplic 0.65µM, KB-3-1 cytotox 2.1µM, KB-V1 cytotox 0.82µM
COc1ccccc1-c1ccc(/C=C2/C=C(C)OC2=O)o1	MCF10A rerep 21µM, SW480 rereplic inconclusive
CCOC(=O)c1ccc(Oc2nc(C)nc3c2oc2ccccc23)cc1	KB-V1 cytotox inconclusive (no result: HT1080-NT tox, MCF10A rerep, HT1080 IDH1KD tx, SW480 rereplic)
O=C(NCCc1ccccc1)c1c(O)c2ccccc2[nH]c1=O	none
COc1ccccc1CNC(=O)COC(=O)Cn1cnc2ccccc21	MCF10A rerep 0.82µM, SW480 rereplic inconclusive
NC1=NC(c2cn(-c3ccccc3)nc2-c2cccs2)n2c(nc3ccccc32)N1 (centres undefined)	HT1080-NT tox 18µM, MCF10A rerep inconclusive, HT1080 IDH1KD tx inconclusive
CCOCCCNC(=O)/C(C#N)=C/c1ccc(Cl)c([N+](=O)[O-])c1	HT1080-NT tox 23.1µM, MCF10A rerep 18.4µM, HT1080 IDH1KD tx 32.6µM, KB-3-1 cytotox inconclusive, KB-V1 cytotox inconclusive
N#CC(C#N)=NNc1ccc2cn[nH]c2c1	HT1080-NT tox 20.6µM, HT1080 IDH1KD tx 20.6µM (no result: MCF10A rerep, SW480 rereplic)
COc1ccc(C(=O)N2CCn3c2nc2ccccc23)cc1	none
COc1cccc(C2=CC(c3ccc(OC)c(OC)c3OC)n3ncnc3N2)c1 (centres undefined)	none (no result: HT1080-NT tox, MCF10A rerep, HT1080 IDH1KD tx, SW480 rereplic)
CCC(C)n1c(=N)c(C(=O)NC2CCCC2)cc2c(=O)n3ccccc3nc21 (centres undefined)	none (no result: HT1080-NT tox, MCF10A rerep, HT1080 IDH1KD tx, SW480 rereplic)
COc1cccc(Nc2c3c(nc4c(-c5ccccc5)c(C)nn24)CCC3)c1	MCF10A rerep 21µM, SW480 rereplic inconclusive, KB-3-1 cytotox inconclusive, KB-V1 cytotox 18µM
CC(=O)Nc1nn(C)c2nc3cc(C)ccc3cc12	none
N#C/C(=N\Nc1cccc([N+](=O)[O-])c1)C(=O)c1ccc(Br)cc1	HT1080-NT tox 5.8µM, MCF10A rerep inconclusive, HT1080 IDH1KD tx 2.59µM, KB-3-1 cytotox 3.66µM, KB-V1 cytotox 1.46µM
CCOc1ccccc1OCCCC(=O)Nc1nc2ccccc2[nH]1	none
CC1C(=O)N(Cc2ccccc2F)c2ccccc2N1C(=O)c1c(F)cccc1F (centres undefined)	MCF10A rerep 21µM, KB-3-1 cytotox inconclusive
COc1ccc(C(=O)n2c(-c3ccco3)nc3ccccc32)cc1	HT1080-NT tox inconclusive, MCF10A rerep 8.9µM, HT1080 IDH1KD tx 5.8µM, SW480 rereplic 18µM, KB-3-1 cytotox inconclusive, KB-V1 cytotox inconclusive
Cc1cc2ccccn2c1C(C[N+](=O)[O-])c1ccc(N(C)C)cc1 (centres undefined)	none
Cc1[nH]c(N=Nc2ccccc2)nc1N=Nc1ccccc1	MCF10A rerep inconclusive, HT1080 IDH1KD tx inconclusive, SW480 rereplic 7.31µM, KB-3-1 cytotox 18.4µM, KB-V1 cytotox inconclusive
CC(=O)N1CCN(c2ccc(NC(=S)NC(=O)c3ccccc3)cc2)CC1	MCF10A rerep inconclusive, KB-V1 cytotox 3.7µM
Cc1ccc(-n2cc(CN3CCN(Cc4nccn4C)CC3)c(-c3ccc(F)cc3)n2)cc1	HT1080-NT tox inconclusive, HT1080 IDH1KD tx inconclusive
O=C1NC[C@@H](c2ccccc2)OC(=O)[C@@H](Cc2ccc(F)cc2)C/C=C\C[C@@H]1CC(=O)N(CCO)Cc1ccccc1	MCF10A rerep inconclusive, KB-3-1 cytotox inconclusive
COc1ccc(C(=O)N2CCN(c3ncccn3)CC2)cc1[N+](=O)[O-]	none
CCCCN(CC)C(=O)c1nn(-c2ccc(OC)cc2)c(=O)c2c1c1ccccc1n2C	KB-V1 cytotox inconclusive (no result: HT1080-NT tox, MCF10A rerep, HT1080 IDH1KD tx, SW480 rereplic)
Cc1ccc(S(=O)(=O)N2[C@@H](c3ccc(F)cc3)C(C(=O)O)=CC[C@H]2c2cccs2)cc1	none
O=S(=O)(Nc1ccc(N2CCOCC2)cc1)c1ccccc1	none
Cc1cccc(NC(=O)CN2CCN(CC(=O)Nc3cccc(C)c3)CC2)c1	MCF10A rerep 20.6µM, KB-V1 cytotox inconclusive
Cc1ccc(S(=O)(=O)N2CCc3ccccc3C2)cc1C	none
Cc1cccnc1C(c1ccc(F)cc1)N(C)C(=O)C1CCN(CCOc2ccc(Cl)cc2Cl)CC1 (centres undefined)	HT1080-NT tox inconclusive, KB-3-1 cytotox inconclusive (no result: MCF10A rerep, SW480 rereplic)
COc1ccc(S(=O)(=O)Nc2cc3c(C(C)=O)c(C)oc3c3ccccc23)cc1	HT1080-NT tox 1.3µM, MCF10A rerep inconclusive, HT1080 IDH1KD tx 0.517µM, SW480 rereplic 5.17µM, KB-3-1 cytotox 2.06µM, KB-V1 cytotox 2.06µM
CCC1=NN(C(=O)c2ccccc2O)C(O)(c2ccccc2)C1 (centres undefined)	HT1080-NT tox inconclusive, MCF10A rerep inconclusive, HT1080 IDH1KD tx inconclusive, SW480 rereplic 16.4µM, KB-3-1 cytotox inconclusive, KB-V1 cytotox inconclusive
C/C=C/c1ccc(OCCCCN2CC(C)CC(C)C2)c(OC)c1 (centres undefined)	HT1080-NT tox 23.1µM, MCF10A rerep inconclusive, HT1080 IDH1KD tx 20.6µM, SW480 rereplic inconclusive, KB-3-1 cytotox inconclusive, KB-V1 cytotox inconclusive
CCc1c(C)sc(NC(=O)OC)c1C(N)=O	none
O=C(Cc1ccc(OCc2ccccn2)cc1)NO	none (no result: HT1080-NT tox, MCF10A rerep, HT1080 IDH1KD tx, SW480 rereplic)
CCOC(=O)c1c(C)[nH]c(C)c1C(=O)COC(=O)c1cccc(C)c1O	MCF10A rerep inconclusive, KB-V1 cytotox 16µM
O=C(NCc1ccncc1)C1CCN(S(=O)(=O)c2ccc(Cl)c(C(F)(F)F)c2)CC1	none

Bioassay records deposited in PubChem BioAssay by National Center for Advancing Translational Sciences (NCATS).
